UGM FP inh = blocks M. tuberculosis UGM enzyme; purified UGM, fluorescence polarization probe displacement; hit rate 0.06% among 320,000; AID 504406; inhibition, % at 10 µM; in the data active = inhibition above about 10%, passing the limit was not always enough
Target sequence (P9WIQ1 whole entry, looked up): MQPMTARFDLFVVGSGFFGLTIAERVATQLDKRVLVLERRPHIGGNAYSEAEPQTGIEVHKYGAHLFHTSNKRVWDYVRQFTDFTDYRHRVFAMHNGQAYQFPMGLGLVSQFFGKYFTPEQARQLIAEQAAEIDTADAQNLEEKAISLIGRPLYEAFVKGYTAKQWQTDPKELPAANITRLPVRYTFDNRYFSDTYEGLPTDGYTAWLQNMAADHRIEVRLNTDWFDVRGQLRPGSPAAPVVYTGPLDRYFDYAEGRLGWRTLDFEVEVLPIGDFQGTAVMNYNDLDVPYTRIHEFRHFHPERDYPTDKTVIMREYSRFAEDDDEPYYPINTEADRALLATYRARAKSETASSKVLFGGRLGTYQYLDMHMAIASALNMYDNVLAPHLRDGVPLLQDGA
GDH-TPI inh = inhibits GDH-TPI coupling enzymes, artifact for Mtb FBA screen; GDH-TPI coupled enzyme counterscreen, NADH absorbance; inhibition, % at 4.8 µM; hit rate 1.2% among 360,000; AID 588335; in the data active = inhibition above about 30%
Mtb bLac sens = beta-lactam sensitization of Mtb H37Rv | AID 434955 | hit rate 0.27% among 330,000 | M. tuberculosis H37Rv growth with meropenem, percent inhibition | inhibition, % at 25 µM; call rule not given here;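 also: growth measured after seven days incubation then overnight dye step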
FBA Mtb inh = inhibits M. tuberculosis FBA enzyme; P9WQA3; purified M. tuberculosis FBA, fluorescence read-out; inhibition, % at 1 µM; hit rate 2.3% among 360,000; AID 588726; in the data active = inhibition above about 27%
Rv3671c protease = Rv3671c (M. tuberculosis) protease inhibition | P9WHR9 | inhibition, % at 5.96 µM | hit rate 0.048% among 320,000; in the data active = inhibition above about 38%;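 also: extracellular domain of Rv3671c used as enzyme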
RecA splice inh = inhibitors of M. tuberculosis RecA intein splicing. P9WHJ3. cell-free RecA intein splicing, fluorescence. inhibition, % (test concentration not listed). hit rate 0.75% among 290,000. AID 2221; in the data active = inhibition above about 30%
Of the large screens only hits and unclear results are named; the others gave an inactive call. Most compounds without a hit are left out; they make up all but 4% or so of the library.

CCc1cc(C(=O)COc2ccccc2F)c(O)cc1O	GDH-TPI inh 38
Cc1ccc2nc(-c3cccc(Br)c3)cc(C(=O)NCC3CCCO3)c2c1 (stereo not drawn)	none
CCOC(=O)C(=O)Cc1nc2ccccc2s1	none
CCOCCCNC(=O)C(NC(=O)c1ccccc1O)c1ccc(Cl)cc1 (stereo not drawn)	FBA Mtb inh 52
CSc1ccc(/C=C(\NC(=O)c2ccco2)C(=O)N2CCCCC2)cc1	GDH-TPI inh 37 (no result: Rv3671c protease)
CCCCOc1ccccc1NC(=O)Cn1c(-c2nonc2N)nc2ccccc21	none
C=CCn1c(-c2ccc(OC)cc2)csc1=Nc1c(C)n(C)n(-c2ccccc2)c1=O	none
CCN(CC)C(=O)CSc1nnc2c3ccccc3n(C)c2n1	none
CCOC(=O)/C(C#N)=C1/C=CN(Cc2ccccc2)C=N1	GDH-TPI inh 48
COc1ccc(NC(=O)CN2C(=O)COc3ccc(S(=O)(=O)N4CCOCC4)cc32)cc1Cl	none
CCCCOCCCn1c(N)c(C(=O)OC(C)COC)c2nc3ccccc3nc21 (stereo not drawn)	FBA Mtb inh 121
CCCN1CCN(S(=O)(=O)c2cc3c(cc2C)NC(=O)CO3)CC1	none
O=C(COc1ccc2ccc(=O)oc2c1)Nc1ccc(CCO)cc1	none
O=C(NCc1ccco1)c1cc2ccc(O)cc2oc1=O	FBA Mtb inh active
COc1cc(/C=N/NC(=O)c2c(C)nc3ccc(Cl)cn23)cc(OC)c1OC	GDH-TPI inh 36 (no result: Rv3671c protease)
O=C(C1=NN(c2ccccc2)C2C(=O)N(c3ccc(Cl)cc3)C(=O)C12)c1ccccc1 (stereo not drawn)	UGM FP inh 15 (no result: RecA splice inh)
COc1cc2occc2c2oc(=O)ccc12	none
CC(C)(O)C#Cc1ccccc1C(=O)NC(CC(N)=O)C(=O)O (stereo not drawn)	GDH-TPI inh 32
Nc1ccc2nc[nH]c2c1	RecA splice inh 48.8
COc1ccccc1-c1c(C)oc2c(CN3CCN(C)CC3)c(O)ccc2c1=O	FBA Mtb inh 143
Fc1ccc(-c2csc(N3CCC(c4ccccc4)C3)n2)cc1 (stereo not drawn)	none
O=C(NC1CCCC1)c1cc(=O)[nH]c2ccccc12	GDH-TPI inh 43
CCOc1ccc(S(=O)(=O)NCc2ccc3c(c2)OCO3)cc1	none
CCOC(=O)C(C)Sc1nnc2c3ccccc3n(C)c2n1 (stereo not drawn)	GDH-TPI inh 32
c1ccc(C2[C@H]3CN(Cc4cccnc4)[C@H](c4ccccc4)C34CC2(c2ccccc2)C4)cc1 (stereo partly drawn)	none
COc1ccc(Oc2nc3c(C)cccn3c(=O)c2/C=C(\C#N)C(N)=O)cc1	none
Nc1nc(N)c2nc(-c3ccccc3)c(N)nc2n1	GDH-TPI inh 33 (no result: UGM FP inh, FBA Mtb inh)
C[N+]1=C(/C=C/Nc2ccccc2Cl)C(C)(C)c2ccccc21	GDH-TPI inh 36 (no result: UGM FP inh)
CC1=CC(c2ccccc2)n2nc(N3C(=O)C4CC=CCC4C3=O)nc2N1 (stereo not drawn)	FBA Mtb inh 175
Cc1c(C(=O)N2CCOCC2)sc(NC(=O)c2ccc3c(c2)OCO3)c1C#N	GDH-TPI inh 45
Cc1ccc(OCCC(=O)OC(C)C(=O)Nc2ccc(Cl)cn2)cc1 (stereo not drawn)	none
COc1cc2c(cc1NC(=S)Nc1cccc(C(F)(F)F)c1)oc1ccccc12	FBA Mtb inh 64
CCCN1CC23C=CC(O2)C(C(=O)O)C3C1=O (stereo not drawn)	Mtb bLac sens inconclusive
CCOC(=O)N/N=C\C=C\c1ccc2c(c1)OCO2	GDH-TPI inh 37
CN1CCc2c(sc3nc(SCC(=O)N4CCCCC4)n(-c4ccccc4)c(=O)c23)C1	GDH-TPI inh 39
O=C(Nc1sc(-c2ccccc2)cc1C(=O)O)c1ccccc1	GDH-TPI inh 35
COc1ccc(/C=N/NC(=O)c2c(C)nc3ccc(Cl)cn23)cc1OC	none
CCOC(=O)/C(C#N)=C1/C=CN(C)C=N1	GDH-TPI inh 50
Cc1ccc(-c2nnnn2C2C/C(=N\NC(N)=S)C3OCC2O3)cc1 (stereo not drawn)	none
O=C(CC1Sc2ccccc2NC1=O)NNc1ccc(Cl)cc1Cl (stereo not drawn)	none (no result: UGM FP inh, Mtb bLac sens, Rv3671c protease, RecA splice inh)
CCc1cc2c(CN3CCN(CC)CC3)cc(=O)oc2cc1O	FBA Mtb inh active
CN1CCN(c2ccc(-c3ccc4ccccc4n3)cc2)CC1	none (no result: UGM FP inh, Mtb bLac sens, Rv3671c protease)
O=C(Cc1c(F)cccc1Cl)c1ccc(O)cc1O	GDH-TPI inh 34
Cc1cccn2c(=O)c3cc(C(=O)N4c5ccccc5CC4C)n(C)c3nc12 (stereo not drawn)	none
CC(=O)c1cc2cc(O)ccc2o1	FBA Mtb inh active
COc1ccc(-c2nc3ccc(C)cn3c2Cc2ccccc2)cc1OC	FBA Mtb inh 90 (no result: UGM FP inh, GDH-TPI inh, Mtb bLac sens, Rv3671c protease, RecA splice inh)
COc1ccc(CC2S/C(=N/N=C/c3ccccc3O)NC2=O)cc1 (stereo not drawn)	GDH-TPI inh 37
